Assay [1] can be described thus: NCI Yeast Anticancer Drug Screen. Data for the rad50 strain (AID 155).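 Also: 0% = growth of vehicle-only cultures of the same strain.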 Conditions: S. cerevisiae rad50 strain growth inhibition, stronger effect = higher value. Put shortly: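 Cells are treated with compound, grown, and their growth is then scored against vehicle-only cultures of the same repair-deficient yeast strain.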
The nature of assay [2]: NCI Yeast Anticancer Drug Screen. Data for the mec2-1 strain (AID 157). Conditions: S. cerevisiae mec2-1 strain, stronger effect = higher value. Put shortly:
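Vehicle-treated cultures served as reference for growth inhibition of compound-exposed mec2-1 yeast.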

Assay [3] is described as follows: NCI Yeast Anticancer Drug Screen. Data for the sgs1 mgt1 strain (AID 161).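 Also: 0% = growth of cultures given vehicle only.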 Conditions: S. cerevisiae sgs1 mgt1 strain, stronger effect = higher value. Put shortly: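 Test agents were incubated with a DNA-repair-mutant yeast strain. Growth was then read and compared against vehicle-treated controls.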
The nature of assay [4]: NCI Yeast Anticancer Drug Screen. Data for the cln2 rad14 strain (AID 165).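 Also: 0% = growth equal to vehicle treated cultures.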 Conditions: S. cerevisiae cln2 rad14 strain, stronger effect = higher value. Put shortly:
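Each compound was tested on cln2 rad14 yeast. Inhibition of growth was calculated against vehicle-exposed controls.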

The nature of assay [5]: NCI Yeast Anticancer Drug Screen. Data for the bub3 strain (AID 167). Conditions: S. cerevisiae bub3 mutant strain, stronger effect = higher value. Put shortly: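 Part of a panel of yeast mutants defective in DNA damage repair or cell cycle regulation. Each strain is grown with compound, and inhibition is calculated relative to solvent-treated cultures.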
The nature of assay [6]: NCI Yeast Anticancer Drug Screen. Data for the mlh1 rad18 strain (AID 175). Conditions: S. cerevisiae mlh1 rad18 strain growth inhibition, stronger effect = higher value. Put shortly: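 Vehicle-treated cultures served as the reference for growth inhibition in a yeast strain carrying DNA damage repair alterations exposed to each compound.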
[7] abbreviates: at 5.0 µM (retest, dose inferred, filed as 0.5).
Setting [8] is: at 50.0 µM (retest, dose inferred, filed as 5.0).

Molecules are shown by their SMILES. About 79,000 compounds went through this panel and 15% of them were active in at least one assay; those are over-represented in the sample as a whole. Unmarked numbers belong to inactive results. The source made the active and inactive calls. Rule as the data show it: active = growth inhibition above about 70%; inactive = the rest.

Consider `CC1=C(C(=O)Nc2ccccc2)C(c2cc(Cl)cc(Cl)c2)C(C(=O)Nc2ccccc2)=C(C)N1`, for which the growth inhibition in assay [1] (setting [7]) was 2%; in assay [1] (setting [8]) it was 2%; in assay [1] (at 50.0 µM) it was 87% (active); in assay [2] (setting [7]) it was 19%; in assay [2] (setting [8]) it was 19%; in assay [2] (at 50.0 µM) it was 85.5% (active). The growth inhibition in assay [3] (setting [7]) was 11%; in assay [3] (setting [8]), 11%; in assay [3] (at 50.0 µM) it was 83% (active); in assay [4] (setting [7]), 5%; in assay [4] (setting [8]), 5%; in assay [4] (at 50.0 µM), 63.1%. In addition, the growth inhibition is -11% in assay [5] (setting [7]); -11% in assay [5] (setting [8]); 63.4% in assay [5] (at 50.0 µM); -4% in assay [6] (setting [7]); -4% in assay [6] (setting [8]); 74.1% (active) in assay [6] (at 50.0 µM).
On to `CN(C)C(=O)c1cc(Cl)cc(-c2ccccc2)c1O`, for which the growth inhibition in assay [1] (setting [7]) was 1%; in assay [1] (setting [8]), 67%; in assay [1] (at 50.0 µM), 40.5%; in assay [2] (setting [7]) it was 1%; in assay [2] (setting [8]) it was 74% (active); in assay [2] (at 50.0 µM) it was 32.1%. The growth inhibition in assay [3] (setting [7]) was -1%; in assay [3] (setting [8]), 68%; in assay [3] (at 50.0 µM), 46.1%; in assay [4] (setting [7]), -5%; in assay [4] (setting [8]), 38%; in assay [4] (at 50.0 µM), -6.75%. The growth inhibition in assay [5] (setting [7]) was 1%; in assay [5] (setting [8]), 86% (active); in assay [5] (at 50.0 µM) it was 60.2%; in assay [6] (setting [7]), 1%; in assay [6] (setting [8]), 93% (active); in assay [6] (at 50.0 µM), 78.8% (active).
For the molecule `O=C1C(C(O)(C(F)(F)Cl)C(F)(F)Cl)CCC1C(O)(C(F)(F)Cl)C(F)(F)Cl` (stereo not given), the growth inhibition in assay [1] (setting [7]) is 92% (active); in assay [1] (setting [8]), 99% (active); in assay [1] (at 50.0 µM) it was 99.8% (active); in assay [2] (setting [7]), 95% (active); in assay [2] (setting [8]) it was 100% (active); in assay [2] (at 50.0 µM), 99.5% (active). Also, the growth inhibition in assay [3] (setting [7]) was 95% (active); in assay [3] (setting [8]), 99% (active); in assay [3] (at 50.0 µM), 99.8% (active); in assay [4] (setting [7]), 94% (active); in assay [4] (setting [8]) it was 99% (active); in assay [4] (at 50.0 µM) it was 99.4% (active). Moreover, the growth inhibition was 78% (active) in assay [5] (setting [7]); 99% (active) in assay [5] (setting [8]); 98.1% (active) in assay [5] (at 50.0 µM); 95% (active) in assay [6] (setting [7]); 99% (active) in assay [6] (setting [8]); 99.5% (active) in assay [6] (at 50.0 µM).
Take `CCOc1ccc(N=Nc2c(C)nn(C(=S)SC)c2OCC)cc1`: the growth inhibition was 10% in assay [1] (setting [7]); 54% in assay [1] (setting [8]); 99.3% (active) in assay [1] (at 50.0 µM); -7% in assay [2] (setting [7]); 61% in assay [2] (setting [8]); 99.7% (active) in assay [2] (at 50.0 µM). The growth inhibition in assay [3] (setting [7]) was 4%; in assay [3] (setting [8]), 74% (active); in assay [3] (at 50.0 µM) it was 99.2% (active); in assay [4] (setting [7]) it was -13%; in assay [4] (setting [8]), 27%; in assay [4] (at 50.0 µM), 99.5% (active). For the same molecule, the growth inhibition is -17% in assay [5] (setting [7]); 72% (active) in assay [5] (setting [8]); 99.3% (active) in assay [5] (at 50.0 µM); -24% in assay [6] (setting [7]); 73% (active) in assay [6] (setting [8]); 99.5% (active) in assay [6] (at 50.0 µM).
Consider `Nc1ccc2c(c1)S(=O)(=O)c1cc(N)ccc1-2`, for which the growth inhibition in assay [1] (setting [7]) is 22%; in assay [1] (setting [8]), 27%; in assay [1] (at 50.0 µM) it was 41.4%; in assay [2] (setting [7]), 19%; in assay [2] (setting [8]), 15%; in assay [2] (at 50.0 µM), 18.8%. The growth inhibition in assay [3] (setting [7]) is 20%; in assay [3] (setting [8]), 19%; in assay [3] (at 50.0 µM), -29%; in assay [4] (setting [7]), 18%; in assay [4] (setting [8]), 25%; in assay [4] (at 50.0 µM), 5.8%. Further, the growth inhibition in assay [5] (setting [7]) was 22%; in assay [5] (setting [8]) it was 27%; in assay [5] (at 50.0 µM), -17.8%; in assay [6] (setting [7]), 26%; in assay [6] (setting [8]), 25%; in assay [6] (at 50.0 µM), -43.8%.
`O=C(/C(=C/c1ccc(Cl)cc1)c1ccccc1)c1ccc(O)cc1`: the growth inhibition is 94% (active) in assay [1] (setting [7]); 94% (active) in assay [1] (setting [8]); 95.8% (active) in assay [1] (at 50.0 µM); 64% in assay [2] (setting [7]); 97% (active) in assay [2] (setting [8]); 95.5% (active) in assay [2] (at 50.0 µM). The growth inhibition in assay [3] (setting [7]) was 94% (active); in assay [3] (setting [8]), 94% (active); in assay [3] (at 50.0 µM) it was 96.5% (active); in assay [4] (setting [7]) it was 53%; in assay [4] (setting [8]) it was 92% (active); in assay [4] (at 50.0 µM), 92.5% (active). In addition, the growth inhibition is 89% (active) in assay [5] (setting [7]); 95% (active) in assay [5] (setting [8]); 97.3% (active) in assay [5] (at 50.0 µM); 96% (active) in assay [6] (setting [7]); 95% (active) in assay [6] (setting [8]); 97% (active) in assay [6] (at 50.0 µM).
On to `COC(=O)N/N=C(/CC1(O)C(=O)Nc2ccccc21)c1ccc(Cl)cc1Cl` (stereo not given), for which the growth inhibition is 21% in assay [1] (setting [7]); 97% (active) in assay [1] (setting [8]); 97.5% (active) in assay [1] (at 50.0 µM); 10% in assay [2] (setting [7]); 97% (active) in assay [2] (setting [8]); 98.5% (active) in assay [2] (at 50.0 µM). The growth inhibition in assay [3] (setting [7]) was 32%; in assay [3] (setting [8]), 97% (active); in assay [3] (at 50.0 µM) it was 98.2% (active); in assay [4] (setting [7]), 12%; in assay [4] (setting [8]) it was 97% (active); in assay [4] (at 50.0 µM) it was 92.3% (active). The growth inhibition in assay [5] (setting [7]) is 8%; in assay [5] (setting [8]), 97% (active); in assay [5] (at 50.0 µM) it was 96.8% (active); in assay [6] (setting [7]), 19%; in assay [6] (setting [8]) it was 94% (active); in assay [6] (at 50.0 µM) it was 97.8% (active).
As for `C=CCOc1ccccc1C(=O)OC`, the growth inhibition in assay [1] (setting [7]) was 3%; in assay [1] (setting [8]), 0%; in assay [1] (at 50.0 µM), -4.6%; in assay [2] (setting [7]) it was 6%; in assay [2] (setting [8]) it was -4%; in assay [2] (at 50.0 µM), 7.9%. Further, the growth inhibition is -1% in assay [3] (setting [7]); -5% in assay [3] (setting [8]); 7.2% in assay [3] (at 50.0 µM); 5% in assay [4] (setting [7]); -4% in assay [4] (setting [8]); 30.9% in assay [4] (at 50.0 µM). The growth inhibition in assay [5] (setting [7]) was -3%; in assay [5] (setting [8]), -10%; in assay [5] (at 50.0 µM), -2.45%; in assay [6] (setting [7]), 3%; in assay [6] (setting [8]) it was -1%; in assay [6] (at 50.0 µM), 0.3%.
Regarding `CC(=O)Nc1ccc(S(=O)(=O)/N=C2\C=CC(=O)c3ccccc32)cc1`, the growth inhibition in assay [1] (setting [7]) was 2%; in assay [1] (setting [8]), 27%; in assay [1] (at 50.0 µM) it was 63.9%; in assay [2] (setting [7]), 4%; in assay [2] (setting [8]) it was 24%; in assay [2] (at 50.0 µM), 54.6%. Besides, the growth inhibition is 1% in assay [3] (setting [7]); 7% in assay [3] (setting [8]); 79.9% (active) in assay [3] (at 50.0 µM); -9% in assay [4] (setting [7]); -6% in assay [4] (setting [8]); -43.4% in assay [4] (at 50.0 µM). Also, the growth inhibition in assay [5] (setting [7]) was 5%; in assay [5] (setting [8]), 14%; in assay [5] (at 50.0 µM) it was 71.7% (active); in assay [6] (setting [7]), 5%; in assay [6] (setting [8]), 16%; in assay [6] (at 50.0 µM), 80% (active).
For the molecule `Cc1cc(NS(=O)(=O)c2ccc(N)cc2)no1.[Ag]`, the growth inhibition in assay [1] (setting [7]) was 99% (active); in assay [1] (setting [8]), 99% (active); in assay [1] (at 50.0 µM), 99.4% (active); in assay [2] (setting [7]), 100% (active); in assay [2] (setting [8]), 99% (active); in assay [2] (at 50.0 µM), 99.7% (active). The growth inhibition is 99% (active) in assay [3] (setting [7]); 100% (active) in assay [3] (setting [8]); 99.7% (active) in assay [3] (at 50.0 µM); 99% (active) in assay [4] (setting [7]); 99% (active) in assay [4] (setting [8]); 99.5% (active) in assay [4] (at 50.0 µM). In addition, the growth inhibition in assay [5] (setting [7]) is 99% (active); in assay [5] (setting [8]), 99% (active); in assay [5] (at 50.0 µM), 99.7% (active); in assay [6] (setting [7]), 99% (active); in assay [6] (setting [8]), 99% (active); in assay [6] (at 50.0 µM) it was 99.5% (active).

The record behind these values is PubChem BioAssay (NCI).
